TLR9-MyD88 block: inhibitors of human TLR9-MyD88 binding. CHO BLA complementation TLR9-MyD88, CCF4 FRET ratio. inhibition, % at 4.98 µM. 340,000 compounds, 0.21% hits. AID 504734;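 active = inhibition above the mean over all tested compounds plus 3 SD, cut at about 21% in these data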;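 also: 0% = DMSO only wells and 100% = clavulanate BLA inhibitor control wells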
HSF1 inh: HSF1 inhibition; AID 2098; activity change, negative = inhibition, % at 7.5 µM (by protocol); 300,000 compounds, 0.77% hits; NIH3T3-HGL HSE-luciferase, MG132-induced, luminescence 8 h; hits give low values;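 active = more than half of replicate wells show activity change below -50%, luminescence cut by over half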;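 also: luciferase reports HSF-1 transcriptional activity via heat shock element; 0% = median of DMSO wells and -100% = zero luminescence signal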
NOD2 RIPK2 PPI: NOD2-RIPK2 protein interaction inhibition | O43353 | CHO BLA complementation NOD2-RIPK2, CCF4 ratio | inhibition, % at 4.98 µM | 360,000 compounds, 0.38% hits | AID 624267; in the data active = inhibition above about 21%;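 also: 0% = vehicle only and 100% = reference blocker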
HSF1 activator: increases HSF-1 driven luciferase reporter signal; NIH3T3-HGL HSF-1 luciferase reporter, MG132, 8 h; 100% = twice DMSO control signal; activation, % at 9 µM; 300,000 compounds, 1.7% hits;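 active = mean replicate activation of at least 50% with a set share of replicates each reaching 50%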;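 also: 0% = median of the neutral control wells and 100% = twice that signal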
TLR4-MyD88 BLA: blocks binding of human TLR4 to MyD88; 200,000 compounds, 0.18% hits; inhibition, % at 8.4 µM; O00206+Q99836; HeLa CL3-4 TLR4/MyD88 BLA complementation, FRET ratio; in the data active = inhibition above about 25%;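 also: 0% = vehicle and 100% = reference inhibitor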
Target sequence (O00206 whole entry, looked up): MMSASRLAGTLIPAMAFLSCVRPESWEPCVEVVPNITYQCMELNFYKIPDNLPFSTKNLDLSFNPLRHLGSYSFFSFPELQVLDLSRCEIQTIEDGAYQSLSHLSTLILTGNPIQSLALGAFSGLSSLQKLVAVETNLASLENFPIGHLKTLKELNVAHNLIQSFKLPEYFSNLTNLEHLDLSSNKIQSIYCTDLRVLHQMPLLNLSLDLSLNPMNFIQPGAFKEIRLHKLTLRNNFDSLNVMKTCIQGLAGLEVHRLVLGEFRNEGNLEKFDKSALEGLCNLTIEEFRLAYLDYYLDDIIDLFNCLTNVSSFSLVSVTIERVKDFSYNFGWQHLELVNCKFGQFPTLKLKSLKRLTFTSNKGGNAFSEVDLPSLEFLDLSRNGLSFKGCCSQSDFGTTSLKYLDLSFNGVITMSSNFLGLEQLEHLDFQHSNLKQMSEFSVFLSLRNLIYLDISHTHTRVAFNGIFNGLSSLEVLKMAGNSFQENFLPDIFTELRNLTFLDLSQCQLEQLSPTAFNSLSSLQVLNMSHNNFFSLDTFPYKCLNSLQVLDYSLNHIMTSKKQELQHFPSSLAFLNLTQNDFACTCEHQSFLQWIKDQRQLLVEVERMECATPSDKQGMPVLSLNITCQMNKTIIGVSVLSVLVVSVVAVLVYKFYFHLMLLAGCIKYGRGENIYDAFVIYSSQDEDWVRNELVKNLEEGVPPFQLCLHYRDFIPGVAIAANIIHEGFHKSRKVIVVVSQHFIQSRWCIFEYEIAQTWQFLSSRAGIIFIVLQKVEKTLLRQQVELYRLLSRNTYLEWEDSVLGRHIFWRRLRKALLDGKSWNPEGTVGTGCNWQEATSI
Target sequence (Q99836 whole entry, looked up): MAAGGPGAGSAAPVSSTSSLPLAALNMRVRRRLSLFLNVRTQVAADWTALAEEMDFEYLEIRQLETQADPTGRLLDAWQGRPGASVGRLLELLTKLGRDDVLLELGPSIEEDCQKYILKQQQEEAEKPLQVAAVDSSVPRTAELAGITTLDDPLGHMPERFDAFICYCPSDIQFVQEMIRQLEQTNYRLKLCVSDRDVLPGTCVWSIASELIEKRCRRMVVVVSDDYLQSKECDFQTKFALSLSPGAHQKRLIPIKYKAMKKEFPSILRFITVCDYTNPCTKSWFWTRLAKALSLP
NOD2 RIPK2 conf: confirmation of human NOD2-RIPK2 interaction inhibitors. shares compounds with NOD2 RIPK2 PPI. CHO cells, NOD2-RIPK2 BLA complementation, CCF4 FRET. inhibition, % at 4.98 µM. 1,200 compounds, 70% hits;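 active = mean inhibition across replicates above a set limit taken from the earlier primary screen, cut at about 21% in these data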;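 also: 0% = DMSO-only wells and the high end = clavulanate BLA-blocked wells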
NOD2 BLA counter: hits BLA reporter in NOD2-RIPK2 inhibitor counterscreen. shares compounds with NOD2 RIPK2 PPI. CHO BLA reporter, CCF4 FRET ratio. inhibition, % at 4.98 µM. 1,200 compounds, 57% hits;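 active = mean inhibition above the low-control mean inhibition plus three low-control SD, cut at about 11% in these data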;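 also: 0% = DMSO only wells and 100% = clavulanate high control wells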
Numbers without * were called inactive; . = no result given. An excerpt weighted towards active compounds, which were near 2.4% of everything screened.

SMILES | TLR9-MyD88 block | HSF1 inh | NOD2 RIPK2 PPI | HSF1 activator | TLR4-MyD88 BLA | NOD2 RIPK2 conf | NOD2 BLA counter
CCN(CC)CCN1C(=O)/C(=C\c2ccc(Cl)c([N+](=O)[O-])c2)SC1=Nc1ccc(OC)cc1 | 18 | 61 | 72* | 43 | . | 54* | -28
COc1ccc(C(C(=O)NC(C)(C)C)n2c(=O)c(-c3cc4ccccc4[nH]3)nc3ccccc32)cc1 (centres undefined) | . | . | 41* | . | . | 40* | 64*
COc1cc(/C=N/N2CCOCC2)ccc1OCc1ccccc1 | -8 | 26 | 0 | 17 | -7 | . | .
Cc1[nH]c2ccccc2c1C(=O)CSc1ccccc1 | -5 | 18 | -6 | 26 | 7 | . | .
COc1ccc(NC(=O)C(c2ccccc2)n2c(=O)c(-c3cc4ccccc4[nH]3)nc3ccccc32)cc1 (centres undefined) | . | . | 47* | . | . | 42* | 65*
COC1=C(OC)C(=O)C(Sc2ccc3ccccc3c2)=CC1=O | 20 | . | 25* | . | . | 70* | 31*
CCN(/N=C/c1ccc(Cl)cc1)c1cc(=O)n(C)c(=O)[nH]1 | 5 | 14 | -16 | 19 | 8 | . | .
COc1cc(/C=C/[N+](=O)[O-])ccc1OC(=O)/C=C/c1ccc(F)cc1 | 1 | 60 | 38* | 70* | . | 56* | -2
C=C1C(=O)[C@]23C[C@H]1CCC2[C@@]1(C)C(C[C@@H]3O)[C@](C)(C(=O)OC)CC[C@@H]1O (some centres undefined) | . | . | 77* | . | . | 67* | 10
O=C(Cn1nnc2ccccc21)c1ccc(Br)cc1 | -6 | 14 | -8 | 11 | . | . | .
COc1ccc(C=CC(=O)c2ccc(OC)c(OC)c2O)cc1OC | -3 | . | 4 | . | . | . | .
CC(C)CNC(=O)C(=O)NCC1OCCN1S(=O)(=O)c1cccs1 (centres undefined) | -12 | 1 | 0 | -11 | . | . | .
CC(C)(C)NC(=O)C(c1ccncc1)n1c(=O)c(-c2cc3ccccc3[nH]2)nc2ccccc21 (centres undefined) | . | . | 49* | . | . | 48* | 68*
CC1CN(C(=O)c2ccccc2NS(=O)(=O)c2ccc(Cl)cc2)CC(C)O1 (centres undefined) | -6 | . | -5 | . | . | . | .
CCC(=O)Oc1ccc2c(c1)O/C(=C\c1ccco1)C2=O | . | 20 | 44* | 17 | . | 56* | 61*
CCC(CC)COC(=O)C(C#N)c1nc2ccccc2nc1N1CCN(CC)CC1 (centres undefined) | -7 | -4 | 22* | 19 | 3 | 21* | 15*
C=CCOc1ccc2c(c1)CCC1C2CCC2(C)C(O)C(O)CC12 (centres undefined) | -2 | . | -6 | . | . | . | .
CCOC(=O)c1c(C)n(-c2ccc(C)cc2)c2c(C(C(C)=O)C(=O)O)c(Br)c(O)c(O)c12 (centres undefined) | -6 | 11 | 6 | -1 | -1 | . | .
O=C1/C(=C\c2ccc(Cl)c(Cl)c2)CN(C(=O)CCN2CCOCC2)C/C1=C/c1ccc(Cl)c(Cl)c1 | -7 | . | 39* | . | . | 76* | 5
CCOc1ccc2nc3ccc4[nH]onc4c3c2c1 | 17 | 5 | 34* | 29 | 34* | 28* | 37*
O=C(NC1CCCCC1)C(c1ccncc1)n1c(=O)c(-c2cc3ccccc3[nH]2)nc2ccccc21 (centres undefined) | . | . | 53* | . | . | 48* | 68*
Cc1csc(-c2nc3ccccc3n2C(C(=O)NC(C)(C)C)c2cc3ccccc3o2)c1 (centres undefined) | . | . | -1 | . | . | . | .
COc1ccc(-c2nn(-c3ccccc3)cc2/C=C/C(=O)OCC(=O)Nc2cccc(C#N)c2)cc1 | -6 | -5 | 36* | 9 | -2 | -2 | -10
CC(C)c1ccccc1OCC(=O)Nc1ccccc1C(=O)N1CCOCC1 | -10 | 3 | 7 | 18 | . | . | .
Cc1cccc(NC(=S)NCc2ccccn2)c1 | -6 | 33 | 4 | 46 | -8 | . | .
SMILES | TLR9-MyD88 block | HSF1 inh | NOD2 RIPK2 PPI | HSF1 activator | TLR4-MyD88 BLA | NOD2 RIPK2 conf | NOD2 BLA counter
O=C(CC(=O)N/N=C\c1ccccc1)NCCc1ccccc1 | 14 | -9 | 22* | -1 | . | 2 | 1
CC(=O)Nc1ccc(/C=C/c2nc(-c3ccccc3O)n[nH]2)cc1 | 0 | 26 | 11 | 47 | . | . | .
CCOc1ccccc1C=NNC(=O)CCCCC(=O)NN=Cc1ccccc1OCC | -7 | . | 1 | . | . | . | .
O=C(Nc1cc(Br)ccc1O)C1CC(c2c(F)cccc2Cl)=NO1 (centres undefined) | 2 | 3 | 22* | -2 | . | 0 | -3
O=C1N/C(=C/c2ccc(N3CCOCC3)o2)C(=O)N1c1cccc(Cl)c1 | 11 | 95 | 33* | 125* | 11 | 22* | 9
CC(=O)Oc1ccccc1C(=O)C=Cc1cccc([N+](=O)[O-])c1 | 7 | . | 60* | . | . | 71* | -5
CCC(=O)c1ccc(OCC(=O)N2CCN(c3ccccn3)CC2)cc1 | 7 | -3 | 28* | -1 | . | -1 | 4
CNC(=O)NC(=O)CN1C(=O)NC2(CCOc3ccccc32)C1=O (centres undefined) | 3 | -5 | 5 | 12 | . | . | .
O=C(NCc1cccs1)c1csc([C@@H]2C[C@H](O)[C@@H](CO)O2)n1 | . | . | -16 | . | . | . | .
O=C(Nc1nc2ccccc2s1)c1cccc(S(=O)(=O)N2CCc3ccccc32)c1 | 7 | 6 | 2 | -9 | . | . | .
Fc1ccc(Nc2nnc(-c3ccncc3)s2)cc1Cl | . | . | -9 | . | . | . | .
CN1CCN(c2ccc(NC(=O)c3ccc([N+](=O)[O-])o3)cc2Cl)CC1 | 9 | -78* | 23* | -79 | . | 20 | 17*
OCC[C@@H]1C[C@H](O)[C@@H](O)[C@]2(OCCc3cc(Cl)ccc32)O1 | . | . | -11 | . | . | . | .
CCCCNC(=O)N(O)C1N(/N=C/c2ccccc2OC)C(=S)SC1(C)C (centres undefined) | -12 | 10 | 4 | 7 | . | . | .
O=C(Nc1ccc2ccccc2c1)C(c1ccccc1F)n1c(=O)c(-c2cc3ccccc3[nH]2)nc2ccccc21 (centres undefined) | . | . | 45* | . | . | 42* | 67*
Cc1c(C(=O)N2CCCC2)oc2c1-c1[nH]ncc1CC2 | 0 | 0 | 21* | -4 | -9 | 4 | 0
CC(=Nc1ccc(C)cc1)c1sc2ccccc2c1O | -2 | 20 | 5 | 31 | 0 | . | .
O=C(NC(=S)Nc1sc2c(c1C(=O)O)CCCC2)c1ccccc1 | -1 | -22 | 35* | -18 | . | 1 | -7

Screening results (PubChem BioAssay)
